In all, about 110,000 compounds were measured (“z-score”: median about -0.1, highest 2% from about 2 on). The sample holds the highest values, similar compounds and a random draw of the others, so the mix is not that of the screen. Calls of active or inactive are those of the source.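 Rule for the calls: active = z-score in the third read window above 3 or below -3; inactive = the rest.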
Each molecule was assayed against Metabotropic glutamate receptor 8 (Rattus norvegicus) (UniProt P70579) (assay: mGluR8 Gi/Go-coupled signaling modulation – cell-based, rat, thallium flux, HTS, primary screen (AID 488969)). Settings: HEK293 rat mGluR8, GIRK (G protein-gated inwardly rectifying potassium channel) thallium flux, FluoZin2; at 10 µM; stronger effect = higher value; submaximal glutamate (EC20) added with thallium.
Metabotropic glutamate receptor 8 (Rattus norvegicus), sequence (P70579 whole entry, looked up): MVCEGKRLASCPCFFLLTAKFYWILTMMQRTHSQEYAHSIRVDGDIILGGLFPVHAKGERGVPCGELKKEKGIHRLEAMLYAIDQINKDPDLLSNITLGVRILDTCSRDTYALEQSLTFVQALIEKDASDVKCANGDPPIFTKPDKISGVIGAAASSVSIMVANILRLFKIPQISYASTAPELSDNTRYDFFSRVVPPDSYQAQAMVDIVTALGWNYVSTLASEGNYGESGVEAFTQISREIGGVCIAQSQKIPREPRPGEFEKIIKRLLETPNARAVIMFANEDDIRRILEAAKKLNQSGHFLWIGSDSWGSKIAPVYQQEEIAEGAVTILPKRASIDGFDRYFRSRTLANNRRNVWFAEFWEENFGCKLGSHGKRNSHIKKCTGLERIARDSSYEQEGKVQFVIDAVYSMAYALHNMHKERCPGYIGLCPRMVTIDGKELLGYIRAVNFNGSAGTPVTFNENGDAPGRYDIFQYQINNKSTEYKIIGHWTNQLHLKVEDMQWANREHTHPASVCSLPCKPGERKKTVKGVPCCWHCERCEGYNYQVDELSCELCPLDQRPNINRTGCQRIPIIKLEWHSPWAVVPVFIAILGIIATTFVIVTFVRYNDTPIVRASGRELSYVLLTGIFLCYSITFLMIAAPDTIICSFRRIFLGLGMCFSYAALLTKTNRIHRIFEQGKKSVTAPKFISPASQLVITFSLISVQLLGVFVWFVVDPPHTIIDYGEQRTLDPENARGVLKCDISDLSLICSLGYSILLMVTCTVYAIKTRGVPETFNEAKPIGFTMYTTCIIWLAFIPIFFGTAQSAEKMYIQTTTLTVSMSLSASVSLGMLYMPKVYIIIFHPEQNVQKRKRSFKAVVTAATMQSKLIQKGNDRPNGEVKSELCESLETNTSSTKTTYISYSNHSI

Structure (SMILES)	z-score
CCN(c1ccccc1)S(=O)(=O)c1ccc(C(=O)Oc2ccc(C(C)=O)cc2)cc1	-0.819
C=CCNc1nc(N2CCCC2)nc2ccccc12	2.37
CC(C)C(=O)NC(=S)Nc1nnn(C)n1	0.169
COc1ccccc1NCC(=O)N/N=C(\C)c1ccc(Br)s1	-0.279
COc1ccc(C(=O)NC(=S)Nc2nc(C)c(C(=O)N(C)C)s2)cc1	-0.0547
CCCCCN(C(=O)CN(C)Cc1ccc(OC)cc1OC)c1c(N)n(CCCC)c(=O)[nH]c1=O	0.0701
Cc1cc(C)c2oc(-c3cccc(NC(=O)c4ccc(F)cc4)c3)nc2c1	-0.0725
CCNC(=S)Nc1ccc(Oc2ccccc2)cc1	0.818
O=C(NC(=S)Nn1cnc2c(cnn2-c2ccccc2)c1=O)c1ccccc1	-0.101
Cc1c2ccccc2nc2c(F)c(NCCO)c(F)c(F)c12	-0.746
Oc1cccc(/C=N/Nc2cc(N3CCOCC3)nc(N3CCOCC3)n2)c1	-0.242
COc1ccc(OCC(=O)N/N=C(\C)c2ccc(-n3ccnc3)cc2)cc1	-0.334
CCCCn1c(C(C)O)nc2ccccc21 (configuration not stated)	-0.321
CC1CCN(C(=S)NCCc2ccccc2)CC1	-0.0312
CCOc1ccc(C(C)=O)cc1COC(=O)C1=COCCO1	-1.15
CC(C)CC(=O)NC(=S)Nc1nc(-c2cccc3ccccc23)cs1	2.97
CC1CCc2nn(CC(=O)NCCCN3CCOCC3)cc2C1 (configuration not stated)	-0.0438
CC(=O)c1ccc(OCC(O)CN2C(C)(C)CC(O)CC2(C)C)cc1 (configuration not stated)	-0.153
O=C(CC1Oc2ccccc2NC1=O)NC1CCCC1 (configuration not stated)	-0.0976
O=C(Oc1ccc(Cl)c2cccnc12)c1ccco1	0.951
CC(NC(=O)COC(=O)/C=C/c1ccc([N+](=O)[O-])cc1)c1ccccc1 (configuration not stated)	-0.366
COc1ccc(CCNC(=O)C2CCN(S(=O)(=O)c3ccc(OC)c(OC)c3)CC2)cc1	-0.362
O=C(COc1ccc(OCc2ccccc2)cc1)NC1CCOC1=O (configuration not stated)	-0.0067
Cc1cccc(Oc2ncc(-c3ccc(Cl)cc3)cn2)c1	0.0612

Structure (SMILES)	z-score
COc1ccc(S(=O)(=O)Nc2ccc(C)cc2)cc1OC	-0.166
COC(=O)C1=C(C)N(C)C(=O)NC1c1ccccc1 (configuration not stated)	-0.573
CCc1ccc(/C=C/C(=O)c2ccc(S(=O)(=O)N(C)C)cc2)cc1	-0.379
O=C1CC(c2ccc3c(c2)OCO3)c2cc3c(cc2N1)OCCO3 (configuration not stated)	0.0815
CC(C)c1ccc(/C=N/Nc2ccc(C(=O)O)cc2)cc1	-0.222
C=CCNC(=S)Nc1sc2c(c1C(=O)OCC)CC(C)(CC)OC2 (configuration not stated)	2.22
COc1ccc(C)cc1NC(=O)Nc1ccc(Br)cn1	0.233
CCCNC1=C(N(C(C)=O)c2cccc(F)c2)C(=O)c2ccccc2C1=O	-1.55
CCCCNC(=S)N/N=C/C1=CCC2CC1C2(C)C (configuration not stated)	1.99
O=C(Nc1cccc(-c2cc3ccccc3oc2=O)c1)c1ccc(Br)o1	-0.101
CCCCn1c(-c2csc(CC)c2)n[nH]c1=S	2.15
Cc1ccc(OCC(O)Cn2c3ccccc3c3ccccc32)cc1 (configuration not stated)	-0.222
Cc1ccsc1/C=N/NC(=O)c1sccc1C	5.91 (active)
Cc1ccc2c(c1)c1c(n2CC(O)Cn2c(C)nc3ccccc32)CCCC1 (configuration not stated)	-0.427
CN1CCN(c2ncnc3c2cnn3-c2ccc(Cl)cc2)CC1	0.276
COC(=O)c1cc(OC)c(OC)cc1NC(=S)Nc1cccc(Cl)c1	0.731
Cc1cccc(OCC(=O)NC(=S)Nc2ccccc2N2CCOCC2)c1	3.14 (active)
O=C(NC(=S)N1CCCCCC1)C1CC1	0.000532
CC(C)C(NS(=O)(=O)c1cccc2nsnc12)C(=O)NCc1ccc2c(c1)OCO2 (configuration not stated)	-0.269
CCOC(=O)c1cc(NC(=O)N(C(C)C)C(C)C)c(C)nc1C	0.0304
CCCCOC(=O)c1ccc(NC(=S)NC(=O)c2c(Cl)cnn2CC)cc1	8.06 (active)
O=C(NCCCn1ccnc1)Nc1ccc(Cl)c(Cl)c1	3.92 (active)
CCC(C)c1ccc(NC(=S)Nc2ccc(OC)c(OC)c2)cc1 (configuration not stated)	5.09 (active)
CC1CCN(CCCOc2ccc(OCc3ccccc3)cc2)CC1	0.441

Structure (SMILES)	z-score
CCOC(=O)N1CCC(NC(=O)c2cc3c(=O)n(C)c4ccccc4c3n2C)CC1	-0.597
CCOC(=O)c1sc(NC(=O)c2ccco2)nc1-c1ccccc1	0.0322
C/C(=N\NC(=O)Nc1ccccc1)c1ccc2ccccc2c1	-0.112
CCC(=O)NC(=S)NNC(=O)c1ccc([N+](=O)[O-])cc1	0.17
Cc1cccc(Oc2ccccc2NC(=O)c2cnccn2)c1	-0.109
CC(c1ccc(F)cc1)n1c(-c2ccc3ccccc3n2)n[nH]c1=S (configuration not stated)	6.84 (active)
O=c1c2cc(Br)ccc2[nH]c(=S)n1Cc1cccnc1	1.87
CC(C)=CCC/C(C)=C/C=N/NC(=O)c1ccccc1[N+](=O)[O-]	-0.0423
Cc1cc2cc(CN(CC3CCCO3)C(=S)Nc3ccccc3)c(=O)[nH]c2cc1C (configuration not stated)	-0.235
Cc1nnc(N2C(=O)C(O)=C(C(=O)c3ccco3)C2c2ccc(C(C)(C)C)cc2)s1 (configuration not stated)	-0.554
Cc1ccc(Cl)cc1NC(=O)CC(O)(C(F)(F)F)C(F)(F)F	-2.38
COc1ccc(/C=N/c2oc(-c3ccccc3)cc2C#N)cc1OC	0.0441
O=C1CCCc2sccc2N1	-0.164
CCOC(=O)c1c(C)n(-c2ccc(C)cc2)c2c(CC(C)=O)c(Br)c(OC)c(O)c12	-0.0818
CN1CCC(C2(O)c3ccccc3CSc3sccc32)CC1 (configuration not stated)	2.02
Cc1cccc(C(=O)NNC(=O)c2ccc(-c3ccccc3)cc2)c1	0.252
Cc1cc(N2C(=O)C3C4c5ccccc5C(c5ccccc54)C3C2=O)no1 (configuration not stated)	-0.47
CCCCOc1ccc(C(=O)N2CCC(C)CC2)cc1	-0.401
CN(C)S(=O)(=O)N(CC(=O)Nc1ccccc1)c1ccccc1	0.311
O=C(Nc1nnc(-c2cccs2)o1)c1cccc(Oc2ccccc2)c1	14 (active)
Cc1ccc2cc3cc(C(=O)N4CCN(Cc5ccccc5)CC4)sc3nc2c1	0.586
CCSc1nnc(NC(=O)C(CC)(C(F)(F)F)C(F)(F)F)s1	-0.322
COc1ccc(C(=O)CC(=O)C(=O)NCCc2cccc(C)c2)cc1	3.99 (active)
c1ccc2sc(Nc3nc4cc5c(cc4s3)OCO5)nc2c1	0.501

— PubChem BioAssay AID488969 (Vanderbilt High Throughput Screening Facility, 2010)
